Here are results for 17 molecules from PubChem BioAssay (NCI).

Compounds without any hit were thinned out: in the full panel of roughly 83,000, 20% have a hit.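 Percent growth is the endpoint: 0 to 100 indicates growth inhibition (40 means 60% inhibition), 0 means no net growth, and negative values indicate cell death.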 Unmarked numbers belong to inactive results. Activity calls are given as the source filed them. Rule for the calls: active = growth percent below 10; inactive = the rest.

Among the test systems are T-47D breast; BT-549 breast; MDA-MB-435 melanoma; SW-620 colon; MCF7 breast; HCC-2998 colon; KM12 colon; HCT-116 colon.
Experiment in all cases: NCI-60 one-dose screen, 48 h (100 = growth as untreated, 0 = no growth, -100 = all killed)
What all share (settings): 10 µM unless noted

On to `O=C1N(Cc2ccccc2Cl)c2ccccc2C12NN=C(c1ccccc1)S2` (stereo not drawn), for which the growth in the assay with T-47D breast was 72.3%; in the assay on BT-549 breast, 70%; in the assay with MDA-MB-435 melanoma it was 68.5%; with SW-620 colon, 47.6%; in the assay on MCF7 breast, 53.5%; with HCC-2998 colon it was 73.7%. In addition, the growth with KM12 colon was 50.8%.

Regarding `CCC(=O)OCc1ccc(OC)cc1`, the growth with T-47D breast is 103%; in the assay on BT-549 breast it was 104%; in the assay with MDA-MB-435 melanoma, 112%; in the assay with SW-620 colon, 111%; in the assay on MCF7 breast, 107%; in the assay with KM12 colon, 137%.

With `CNC1=C([N+](=O)[O-])C(c2ccccc2O)C(C#N)=C(c2cccs2)O1` (stereo not drawn), the growth is 81.7% in the assay with T-47D breast; 100% with BT-549 breast; 97.8% in the assay on MDA-MB-435 melanoma; 92.3% in the assay on MCF7 breast; 98.7% with HCT-116 colon; 114% with HCC-2998 colon. Further, in the assay with KM12 colon, the growth was 99.8%.

Regarding `CS(=O)(=O)c1ccc(C(=O)N/N=C/c2ccc3c(c2)OCO3)cc1`, the growth with T-47D breast is 97.3%; with BT-549 breast, 109%; with MDA-MB-435 melanoma, 102%; in the assay on SW-620 colon it was 105%; with MCF7 breast, 95%; in the assay with HCC-2998 colon it was 93%. Further, the growth in the assay with KM12 colon is 95.9%.

With `CCOC(=O)C1=C(C)NC(=S)NC1c1ccccc1` (stereo not drawn), the growth is 96.2% in the assay with T-47D breast; 110% with BT-549 breast; 102% in the assay on MDA-MB-435 melanoma; 97.3% in the assay on SW-620 colon; 99.7% with MCF7 breast; 110% in the assay on HCC-2998 colon. The growth in the assay with KM12 colon is 101%.

Consider `CCOC(=O)CCN(CCC(=O)OCC)c1ccccc1`, for which the growth was 95.7% with T-47D breast; 97.9% in the assay on BT-549 breast; 124% in the assay on MDA-MB-435 melanoma; 103% in the assay on SW-620 colon; 101% with MCF7 breast; 119% with HCC-2998 colon. The growth in the assay on KM12 colon was 93.5%.

For `c1csc(-c2cnc3nonc3n2)c1`, the growth was 45.9% in the assay with T-47D breast; 87.3% in the assay with BT-549 breast; 98.6% with MDA-MB-435 melanoma; 99.7% with SW-620 colon; 61.3% in the assay on MCF7 breast; 112% in the assay on HCC-2998 colon. Moreover, the growth in the assay with KM12 colon is 91.5%.

In the case of `CC(C)OC1OC(OC(C)C)C(OC(C)C)OC1OC(C)C` (stereo not drawn), the growth was 115% in the assay on T-47D breast; 102% with BT-549 breast; 110% with MDA-MB-435 melanoma; 96.2% with SW-620 colon; 103% in the assay with MCF7 breast; 121% with HCC-2998 colon. Further, in the assay with KM12 colon, the growth was 95.2%.

`CC1(C)OC2OC3C(CN)OC(c4ccccc4)OC3C2O1` (stereo not drawn): the growth is 92.6% with T-47D breast; 103% with BT-549 breast; 110% in the assay on MDA-MB-435 melanoma; 122% with SW-620 colon; 103% in the assay on MCF7 breast; 94.9% in the assay on HCC-2998 colon. The growth with KM12 colon is 104%.

With `COc1cc(CN(c2ccc(C)cc2)C2OC(=O)c3ccccc32)cc(OC)c1OC` (stereo not drawn), the growth is 53.8% in the assay on T-47D breast; 20.8% with BT-549 breast; -17.8% (active) with MDA-MB-435 melanoma; 36.2% in the assay with SW-620 colon; 13.9% in the assay with MCF7 breast; 4.25% (active) in the assay with HCC-2998 colon. Besides, the growth in the assay on KM12 colon was 17.1%.

As to `N=C(N)c1ccc(-c2ccc(-c3ccco3)o2)cc1F`, the growth in the assay with T-47D breast was -27.8% (active); in the assay with BT-549 breast, 25%; with MDA-MB-435 melanoma it was -59.1% (active); in the assay with MCF7 breast, -13.7% (active); in the assay on HCT-116 colon, -21.2% (active); in the assay with HCC-2998 colon, -74.7% (active). In addition, the growth in the assay with KM12 colon is 4.94% (active).

In the case of `Cc1cccc2nc3ccccc3c(Nc3ccc(NS(C)(=O)=O)cc3)c12`, the growth in the assay with T-47D breast was 37.1%; with BT-549 breast it was 81.7%; in the assay on MDA-MB-435 melanoma, 78.6%; in the assay with SW-620 colon, 34.2%; with MCF7 breast, 24.8%; in the assay with HCC-2998 colon it was 75.5%. Also, the growth with KM12 colon was 55.5%.

For `CCCCCCCCCCCCCCCC1=NC(C)(C)CN1C(C)C`, the growth is -11.2% (active) in the assay with T-47D breast; 71.3% in the assay with BT-549 breast; -59.3% (active) with MDA-MB-435 melanoma; -69.1% (active) in the assay with SW-620 colon; -27.6% (active) in the assay on MCF7 breast; -89.9% (active) with HCC-2998 colon. Moreover, in the assay with KM12 colon, the growth was -73.2% (active).

As for `Clc1cccc(CNc2c3ccccc3nc3ccccc23)c1`, the growth in the assay with T-47D breast was 40.9%; with BT-549 breast, 59.1%; in the assay with MDA-MB-435 melanoma, 46.6%; in the assay on MCF7 breast, 0.909% (active); with HCT-116 colon, 8.69% (active); in the assay with HCC-2998 colon it was -53.6% (active). Also, the growth with KM12 colon is 40.8%.

Consider `C=C1C(=O)O[C@H]2[C@H]1CC/C(COC(=O)N[C@@H](Cc1c[nH]c3ccccc13)C(=O)OC)=C\CC[C@@]1(C)O[C@@H]21`, for which the growth in the assay with T-47D breast is -16.9% (active); in the assay with BT-549 breast, 45.3%; in the assay on MDA-MB-435 melanoma, 49.1%; in the assay with SW-620 colon it was -6.63% (active); with MCF7 breast, 11.7%; in the assay on HCC-2998 colon, 82.4%. The growth with KM12 colon is 74.6%.

For the molecule `COc1cc(C2CC(c3ccc(Cl)cc3)=NN2C(C)=O)ccc1Oc1nc2c(c(=O)n(C)c(=O)n2C)n1C` (stereo not drawn), the growth in the assay on T-47D breast was 76.8%; in the assay with BT-549 breast, 83.2%; in the assay with MDA-MB-435 melanoma it was 64.1%; in the assay with MCF7 breast, 70.2%; in the assay on HCT-116 colon, 85.5%; in the assay with HCC-2998 colon, 87.3%. The growth in the assay on KM12 colon is 78.2%.

Consider `Cc1ccc(NC(=O)c2sc3nc4c(cc3c2N)C(=O)CCC4)cc1Cl`, for which the growth is 105% in the assay with T-47D breast; 115% with BT-549 breast; 99.2% in the assay with MDA-MB-435 melanoma; 113% in the assay with SW-620 colon; 102% in the assay with MCF7 breast; 103% in the assay on HCC-2998 colon. The growth in the assay on KM12 colon is 116%.
